Sa growth 42C = inhibitors of Staphylococcus aureus growth at 42 °C; S. aureus RN4220 growth, OD600, 20 h; hits give low values; relative growth, % (no concentration beside the values); 0.53% of 170,000 active;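 active means relative growth at most 50% at the other temperature and 20+ points below 30 °C, or under 10% at both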
S aureus helic = blocks Staphylococcus aureus DNA helicase; purified S. aureus helicase, fluorescence unwinding assay; inhibition, % (test concentration not listed); 0.05% of 120,000 active; AID 485395; in the data active means inhibition above about 25%, passing the limit was not always enough;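 further: 0% = mean of negative control wells and 100% = mean of positive control wells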
The depositor's hits bear a star; . = no result given; ! = not confirmed by another sample. This is one part of a sample in which hits are shown more often than they occur.

SMILES	Sa growth 42C	S aureus helic
CCOC(=O)c1c(C)[nH]c(C)c1C#N	96	2
O=C(Oc1cccc2cccnc12)c1cccc(F)c1	1.6*	9
Cc1ccccc1OCC1=NN2C(=N)/C(=C/c3ccc(N(C)C)cc3)C(=O)N=C2S1	123	-42
O=C(N=Nc1c(O)[nH]c(=O)[nH]c1=O)c1ccccn1	101	5
N#Cc1ccc(NC(=O)Cn2cnnn2)cc1	91	-9
COc1cccc(/C=N/NC(=O)CSCc2ccccc2)c1O	67	9
CCN1CCCC1CNCC(=O)Nc1ccc(C)c(Br)c1 (stereo unspecified)	98	0
CCC(=O)NC(c1ccco1)c1cc(Cl)c2cccnc2c1O (stereo unspecified)	72	5
CCCN(CCC)S(=O)(=O)c1ccc(C(=O)Nc2nnc(-c3cccc(OC)c3)o2)cc1	0.1*	-21
O=C(c1cccc(Br)c1)c1nccn1-c1ccccn1	102	-15
C=C(C)c1cccc(C(C)(C)NC(=O)N2c3ccc(F)cc3CCC2C)c1 (stereo unspecified)	97	-3
CC1CN(Cn2nc(-c3ccc4c(c3)OCO4)oc2=S)CC(C)O1 (stereo unspecified)	80	-11
COc1ccc2c(c1)s/c(=N\NC(=S)NC(=O)CN1C(=O)CCC1=O)n2C	0.5*	4
Cc1ccc(S(=O)(=O)Cc2ccc(C(F)(F)F)cc2)cc1	101	.
O=C(COC(=O)C1(c2ccccc2)CC1)Nc1nnc(-c2ccccc2)o1	-0.5*	13
COC(=O)c1ccc(C(c2cc3c(cc2O)OCO3)N2CCN(c3ccccc3)CC2)cc1 (stereo unspecified)	-0.2*	9
NC(=S)NN1C2CSC1CS2	99	.
FC(F)(F)c1cc(-c2ccccc2)nc(N2CCCC2)n1	102	3
COc1ccc(N2CCN(S(=O)(=O)c3ccc(F)c(C(=O)Nc4ccccc4Cl)c3)CC2)cc1	149	.
Cc1ccc(OCC(=O)Nc2cccc3ccc(C)nc23)c(C)c1	99	.
O=C(O)Cc1csc(NC(=O)CSc2ccccc2)n1	111	.
Cc1[nH]n2c(=O)cc(-c3ccccc3Cl)nc2c1-c1ccccc1	32	.
COc1ccc(CCC(O)C2(O)CCCCC2)cc1 (stereo unspecified)	91	15
O=C1CSC(=S)N1CC1CC1	101	.
O=C1C(Nc2ccccc2)=C(n2nnc3ccccc32)C(=O)c2ccccc21	86	13
SMILES	Sa growth 42C	S aureus helic
Nc1nc(=S)nc(Cc2ccc3c(c2)CCC3)[nH]1	45*	-27
Cc1nc2c(C(=O)NCc3ccccc3)cnn2c(C)c1Cc1ccc(F)cc1	94	.
O=S(=O)(c1ccc(NC2CCN(Cc3ccccc3)CC2)nc1)N1CCCCC1	94	38*
CCOc1ccc(C(=O)C(C)Sc2nnnn2-c2ccc(OC)cc2)cc1 (stereo unspecified)	105	29*
CCOC(=O)c1cccc(NC(=O)C2CCCCC2)c1	119	23
CSCc1nnc(NC(=O)c2ccc(S(=O)(=O)N(CC(C)C)CC(C)C)cc2)o1	-0.4*	4
COc1ccc(OCCCn2ccnc2)cc1	84	10
Oc1c(CN2CCOCC2)cc(Cl)c2cccnc12	1.3*	-3
CN(C)c1ccc(Nc2nc(-c3cccnc3)nc3ccccc23)cc1	0.2*	12
CC1(C)Cc2ccccc2C(N2CCOCC2)=N1	114	-9
CC(=O)Nc1ccccc1-c1nc2ccccc2[nH]c1=O	122	8
CN(C(=O)Cn1c(=O)n(Cc2ccc(C(=O)NCc3ccco3)cc2)c(=O)c2sccc21)c1ccccc1	106	-31
CCOC(=O)N=c1oc2cc(Cl)c(Cl)cc2o1	57	12
O=C(C1CC(c2ccccc2F)=NO1)N1CCCCCC1 (stereo unspecified)	100	-4
CC1c2cccc(O)c2CC2=C(O)C3(O)C(O)=C(C(N)=O)C(=O)C(N(C)C)C3C(O)C21 (stereo unspecified)	11	11
O=C1/C(=C/c2cccnc2)c2ccccc2N1c1ccccc1	8.4*	14
Cc1oc2c(c1C(=O)NCCCN1CCOCC1)C(=O)c1ccccc1C2=O	1.7*	2
CN(C(=O)CSC1=NCCS1)C1CCCCC1	100	-11
CN1/C(=C\C(=O)CN2C(=O)NC3(CCCCC3)C2=O)C(C)(C)c2ccccc21	89	-2
CC1c2ccsc2CCN1C(=S)NC(=O)c1cccs1 (stereo unspecified)	-0.4*	.
O=C(Oc1cccc2cccnc12)C1CCCCC1	182	6
CCN1C(C(=O)c2ccccc2)=C(OC(=O)c2ccco2)c2ccccc2S1(=O)=O	6.2*	12
CCc1nnc(NC(=O)c2nc(S(=O)(=O)Cc3cccc(C)c3)ncc2Cl)s1	11	.
CCCCC(=O)Nc1nnc(-c2ccc(Cl)cc2)o1	-0.3*	21
Cn1nnnc1SCC1=C(C(=O)O)N2C(=O)C(NC(=O)C(O)c3ccccc3)C2SC1 (stereo unspecified)	-0.5*	.
SMILES	Sa growth 42C	S aureus helic
Cc1nn(-c2ccc(F)cc2)c(-n2cccc2)c1C(=O)NCCN1CCOCC1	95	25
O=C(CCN1C(=O)/C(=C\c2ccco2)SC1=S)Nc1ccccc1	105	3
CCCN1CCN(CCCNC(=O)c2cc3c(-c4ccc(OC)c(OC)c4)nn(C)c3s2)CC1	131	50*
CN(C)c1ccc2sc(=S)[nH]c2c1	44	-9
COc1cccc(-c2cc(C(=O)NCc3cccnc3)on2)c1	91	15
O=C(NCc1cccnc1)/C(=C\c1cccc(Oc2ccccc2)c1)S(=O)(=O)c1ccccc1	-1.3*	17
O=C1C=CC(=O)N1CCc1ccc(Cl)cc1	9.7*	-17
N#C/C(=C\c1ccc(Cl)cc1Cl)c1c[nH]c2ccccc12	71	.
Cc1[nH]c2ccccc2c1C(Nc1ccccn1)c1cccs1 (stereo unspecified)	.	1

Screening data (PubChem BioAssay)
